Measured values reported in PubChem BioAssay (Tox21).
“And” between values parts separate entries of the source, which are not always exact repeats. Equal entries are not always repeated. Where a structure was tested more than once in an assay, its records may differ in their call. The source made the active and inactive calls. A call without a number means that no potency is given here. Unless noted, calls follow the shape of the dose curve; as a rule, active = well fitted curve in the direction sought with a large enough effect in the repeat runs; inconclusive = weak or mixed curves; inactive = no such curve, though single readings can be large; an effect the other way counts as inactive or inconclusive. Starred links: 1 amine or outer side, 2 acyl side, 3 side chain; linkers in the order of their positions; H or OH if unused. Positions of bridges follow the written chain, without caps; N, C: chain ends. Non-standard residues stand in square brackets, D forms with d. Residues, ends and D or L forms follow the SMILES beside them. Chains are numbered I, II in the order given. Actinocin(9to1) = Cc1c2oc3c(C)ccc(C(=O)[*:1])c3nc-2c(C(=O)[*:2])c(N)c1=O; NMeV = CN[C@H](C(=O)O)C(C)C; Sar = CNCC(=O)O

Experiments:
[1] = qHTS assay to identify small molecule antagonists of the thyroid receptor (TR) signaling pathway - cell viability counter screen (AID 743064); also: nearly all actives have a fitted effect of over 50% in size
Summary of the method: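 Rat GH3 pituitary tumor cells stably expressing two TR response elements driving luciferase were plated, rested 4 h, then dosed with library compounds and T3 (1 nM final). After 23.5 h at 37 °C, CellTiter-Fluor was added for 30 min and fluorescence recorded.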

[2] = qHTS assay to identify small molecule antagonists of the thyroid receptor (TR) signaling pathway (AID 743065); also: nearly all actives have a fitted effect of over 55% in size
Summary of the method: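 Antagonism measured as loss of luciferase signal in GH3 cells stably carrying a TRE-luciferase reporter, co-treated with compound and T3 (1 nM final) for 23.5 h at 37 C. Viability was read in the same well by CellTiter-Fluor.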

[3] = tested on: thyroid hormone receptor (rat, GH3 cells); assay: qHTS assay to identify small molecule agonists of the thyroid receptor (TR) signaling pathway (AID 743066; calls by dose curve)
[4] = biological target: Estrogen receptor (Homo sapiens) (UniProt P03372); assay: qHTS assay to identify small molecule antagonists of the estrogen receptor alpha (ER-alpha) signaling pathway (AID 743069; active = well fitted curve in the direction sought with a large enough effect in the signal ratio in the repeat runs, not every such curve was filed as active; inconclusive = weak or mixed curves, or effect the other way; inactive = no such curve, though single readings can be large or run the other way; the % refers to the signal ratio)
Estrogen receptor (Homo sapiens), sequence (P03372 whole entry, looked up): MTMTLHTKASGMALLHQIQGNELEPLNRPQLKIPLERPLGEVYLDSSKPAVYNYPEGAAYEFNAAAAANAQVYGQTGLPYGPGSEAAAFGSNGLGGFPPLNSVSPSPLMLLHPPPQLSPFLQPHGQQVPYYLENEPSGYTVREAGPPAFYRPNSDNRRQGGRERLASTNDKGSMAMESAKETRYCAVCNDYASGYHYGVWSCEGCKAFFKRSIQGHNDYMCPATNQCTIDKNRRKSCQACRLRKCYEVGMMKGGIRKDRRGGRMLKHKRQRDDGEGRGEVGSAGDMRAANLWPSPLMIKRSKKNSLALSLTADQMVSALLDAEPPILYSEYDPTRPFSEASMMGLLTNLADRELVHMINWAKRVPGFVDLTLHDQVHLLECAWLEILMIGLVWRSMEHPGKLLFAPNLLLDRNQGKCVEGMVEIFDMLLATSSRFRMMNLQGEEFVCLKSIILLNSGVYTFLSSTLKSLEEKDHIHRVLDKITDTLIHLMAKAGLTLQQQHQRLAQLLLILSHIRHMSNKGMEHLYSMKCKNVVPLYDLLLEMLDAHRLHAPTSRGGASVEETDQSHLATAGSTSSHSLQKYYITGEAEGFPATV
Summary of the method: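 Antagonist mode: compounds in DMSO were co-added with 17beta-estradiol to ER-alpha-bla HEK293 cells (2% charcoal-stripped serum) and left 18 h at 37C. Reporter inhibition was measured as FRET fluorescence after 2 h LiveBLAzer substrate at room temperature.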

[5] = qHTS assay to identify small molecule antagonists of the estrogen receptor alpha (ER-alpha) signaling pathway - cell viability counter screen (AID 743074; calls by dose curve;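 also: HEK293 cells carrying ER-alpha-UAS-bla reporter stimulated with 17beta-estradiol; nearly all actives have a fitted effect of over 45% in size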)
[6] = biological target: Estrogen receptor (Homo sapiens) (UniProt P03372); assay: qHTS assay to identify small molecule agonists of the estrogen receptor alpha (ER-alpha) signaling pathway (AID 743075; calls by dose curve;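 also: HEK293 GripTite cells with ER-alpha and UAS-driven beta-lactamase reporter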)
[7] = qHTS assay to identify small molecule antagonists of the estrogen receptor alpha (ER-alpha) signaling pathway using the BG1 cell line (AID 743080; calls by dose curve;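 also: BG1 cells stimulated with 17beta-estradiol alongside compound; nearly all actives have a fitted effect of over 25% in size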)
Summary of the method: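 Readout is ONE-Glo luminescence, taken 30 min at room temperature after reagent addition, preceded by a CellTiter-Fluor viability read; BG1-Luc-4E2 cells had received compound and 17beta-estradiol for 21.5 h at 37 C.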

[8] = qHTS assay to identify small molecule antagonists of the estrogen receptor alpha (ER-alpha) signaling pathway using the BG1 cell line - cell viability counter screen (AID 743081);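 also: compound given together with 17beta-estradiol as the ER stimulus; nearly all actives have a fitted effect of over 45% in size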
Aromatase (Homo sapiens) = Aromatase (Homo sapiens) (UniProt P11511); assay: qHTS assay to identify aromatase inhibitors (AID 743083); also: nearly all actives have a fitted effect of over 55% in size
Aromatase (Homo sapiens), sequence (P11511 whole entry, looked up): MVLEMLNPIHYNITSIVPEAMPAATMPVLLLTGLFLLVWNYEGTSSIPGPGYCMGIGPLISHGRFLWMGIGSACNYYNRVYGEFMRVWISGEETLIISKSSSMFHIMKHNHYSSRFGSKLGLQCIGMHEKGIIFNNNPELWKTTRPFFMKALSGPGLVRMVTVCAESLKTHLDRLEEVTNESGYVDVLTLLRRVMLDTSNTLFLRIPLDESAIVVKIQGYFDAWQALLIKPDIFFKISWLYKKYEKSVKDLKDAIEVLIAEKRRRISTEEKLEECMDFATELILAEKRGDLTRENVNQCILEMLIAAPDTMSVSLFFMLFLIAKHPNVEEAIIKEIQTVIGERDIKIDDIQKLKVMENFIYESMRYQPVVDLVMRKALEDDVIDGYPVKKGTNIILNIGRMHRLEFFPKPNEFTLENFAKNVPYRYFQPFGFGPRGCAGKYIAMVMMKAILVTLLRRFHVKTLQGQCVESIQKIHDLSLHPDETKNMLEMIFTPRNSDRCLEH

[9] = biological target: Estrogen receptor (Homo sapiens) (UniProt P03372); assay: qHTS assay to identify small molecule agonists of the estrogen receptor alpha (ER-alpha) signaling pathway using the BG1 cell line (AID 743079); also: nearly all actives have a fitted effect of over 20% in size
Potency is read from the fitted curve at half-maximal effect.

Compound	Potency [1]	Potency [2]	Potency [3]	Potency [4]	Potency [5]	Potency [6]	Potency [7]	Potency [8]	Potency (Aromatase (Homo sapiens))	Potency [9]
Oc1ccc(Cl)cc1Cc1cc(Cl)ccc1O	18.8 µM (active) and 15.6 µM (active) and 27.3 µM (active)	7.5 µM (active) and 3.12 µM (active) and 5.45 µM (active)	inactive	inactive	49.9 µM (active) and 38.9 µM (active)	inactive	33.5 µM (active)	inactive	29.8 µM (active) and 30.6 µM (active)	–
CCCCN(CCO)CCCC	inactive	inactive	inactive	inactive	inactive	inactive	inactive	inactive	inactive	inactive
NCCO	inactive	inactive	inactive	inactive	inactive	inactive	inactive	inactive	inactive and 61.1 µM (active)	inactive
CC(C(O)c1ccc(O)cc1)N1CCC(Cc2ccccc2)CC1 (stereo not given)	21.1 µM (active)	23.7 µM (active)	inactive	inactive	inactive	inactive	–	–	inactive	inactive
CCC(C)(Oc1ccc(C2(c3ccc(OC(C)(CC)C(=O)O)cc3)CCCCC2)cc1)C(=O)O (stereo not given)	inactive	inactive	inactive	inactive	inactive	inactive	inactive	inactive	inactive	inactive
Cc1c2oc3c(C)ccc(C(=O)N[C@@H]4C(=O)N[C@H](C(C)C)C(=O)N5CCC[C@H]5C(=O)N(C)CC(=O)N(C)[C@@H](C(C)C)C(=O)O[C@@H]4C)c3nc-2c(C(=O)N[C@@H]2C(=O)N[C@H](C(C)C)C(=O)N3CCC[C@H]3C(=O)N(C)CC(=O)N(C)[C@@H](C(C)C)C(=O)O[C@@H]2C)c(N)c1=O (I: T[dV]P[Sar][NMeV] / II: T[dV]P[Sar][NMeV]; ester I:1-I:C, II:1-II:C; linker I:N-II:N via Actinocin(9to1))	6 nM (active) and 0.9 nM (active)	0.0042 µM (active)	inactive	53.5 nM [inconclusive] (active) and 13.4 nM [inconclusive] (active)	–	inactive	84.1 nM (active) and 10.6 nM (active)	15 µM (active) and 13.3 µM (active)	94.4 nM (active) and 1.7 nM (active)	–
C=CS(=O)(=O)O	inactive	inactive	inactive	inactive	inactive	inactive	inactive	inactive	inactive	inactive
CC(=O)CC(C)=O	inactive	inactive	inactive	inactive	inactive	inactive	inactive	inactive	inactive	inactive
CC(=O)N[C@@H](CS)C(=O)O	inactive	inactive	inactive	inactive	inactive	inactive	inactive	inactive	inactive	inactive
C=C(C)C(=O)O	inactive	inactive	inactive	–	inactive	inactive	inactive	inactive	inactive	inactive
O=C(OCc1ccccc1)c1ccc(O)cc1	inactive	inactive	inactive	inactive	inactive	54.9 µM [inconclusive] (active)	–	inactive	inactive	10.6 µM (active) and 12.2 µM (active)
c1ccc2cc3c(ccc4ccccc43)cc2c1	inactive	inactive	inactive	–	inactive	55.1 µM [activator] (active) and inactive	inactive	inactive	inactive	54.6 µM (active) and 48.6 µM (active)
O=C(O[C@@H]1Cc2c(O)cc(O)cc2O[C@@H]1c1cc(O)c(O)c(O)c1)c1cc(O)c(O)c(O)c1	48.7 µM (active) and 52.5 µM (active)	27.4 µM (active) and 26.3 µM (active)	inactive	inactive	inactive	inactive	inactive	inactive	inactive	inactive
CC(C)(C)c1cc(C(C)(C)C)c(O)c(C(C)(C)C)c1	27.3 µM (active)	27.3 µM (active)	9.69 µM (active)	–	inactive	inactive	inactive	inactive	–	inactive
BrC1CCC(Br)C(Br)CCC(Br)C(Br)CCC1Br (stereo not given)	5.43 µM (active) and 20.6 µM (active)	4.84 µM (active) and 13 µM (active)	inactive	inactive	48.8 µM (active)	inactive	inactive	inactive	–	–
CCn1cc(C(=O)O)c(=O)c2cc(F)c(N3CCNC(C)C3)c(F)c21 (stereo not given)	inactive	inactive	inactive	inactive	inactive	inactive	inactive	inactive	inactive	inactive
Clc1ccc2c(c1)C(N1CCNCC1)=Nc1ccccc1O2	30.6 µM (active)	29.8 µM (active) and 30.6 µM (active)	inactive	inactive	inactive	inactive	11.9 µM (active)	inactive and 54.5 µM (active)	inactive and 17.2 µM (active)	inactive
O=C(Nc1ccccc1SSc1ccccc1NC(=O)c1ccccc1)c1ccccc1	68.6 µM (active)	21.8 µM (active) and 48.6 µM (active)	inactive	inactive	–	–	–	inactive	13.8 µM (active) and 27.3 µM (active)	27.4 µM (active) and 54.5 µM (active)

Compound	Potency [1]	Potency [2]	Potency [3]	Potency [4]	Potency [5]	Potency [6]	Potency [7]	Potency [8]	Potency (Aromatase (Homo sapiens))	Potency [9]
CCCCOCCOC(=O)c1ccccc1C(=O)OCCOCCCC	inactive	30 µM (active)	inactive	–	inactive	inactive	inactive	inactive	inactive	inactive
CCCNC(C)C(=O)Nc1ccccc1C (stereo not given)	inactive	inactive	inactive	inactive	inactive	inactive	inactive	inactive	inactive	inactive
OCC(CO)N[C@H]1C[C@](O)(CO)[C@@H](O)[C@H](O)[C@H]1O	inactive	inactive	inactive	inactive	inactive	inactive	inactive	inactive	inactive	inactive
Cc1cc(C2(c3cc(C)c(O)cc3C)OS(=O)(=O)c3ccccc32)c(C)cc1O	54.5 µM (active)	inactive	inactive	–	inactive	1.38 µM [inconclusive] (active) and inactive	inactive	27.3 µM (active) and 24.3 µM (active)	–	864 nM (active) and 10.9 µM (active)
CC1COC(=O)O1 (stereo not given)	inactive	inactive	inactive	–	inactive	inactive	inactive	inactive	inactive	inactive
Cc1ccc(-c2cc(C(F)(F)F)nn2-c2ccc(S(N)(=O)=O)cc2)cc1	26.6 µM (active) and 48.4 µM (active)	23.7 µM (active) and 30.5 µM (active) and 54.5 µM (active)	inactive	–	inactive and 43.5 µM (active)	23.9 µM [activator] (active) and inactive	inactive	inactive	29.8 µM (active) and 30.5 µM (active)	7.5 µM (active)
Nc1nc2ccccc2[nH]1	inactive	inactive	inactive	inactive	inactive	inactive	inactive	inactive	inactive	inactive
CN1C(=O)c2ccc([N+](=O)[O-])cc2C1=O	inactive	inactive	inactive	inactive	–	inactive	inactive	inactive	inactive	inactive
C=C(C)C1CC=C(C)C(OC(C)=O)C1 (stereo not given)	inactive	inactive	inactive	inactive	inactive	inactive	inactive	inactive	inactive	inactive
Cc1scc2c1N(C(=O)CN1CCN(C)CC1)c1ccccc1NC2=O	inactive	inactive	inactive	inactive	inactive	inactive	inactive	inactive	inactive	inactive
O=C(O)CP(=O)(O)O	inactive	inactive	inactive	inactive	inactive	inactive	inactive	inactive	inactive	inactive
COc1ccc(Cc2cnc(N)nc2N)cc1OC	inactive	inactive	inactive	–	inactive	inactive	inactive	inactive	inactive	inactive
O=C1NCC2(CCN(CCc3ccccc3)CC2)O1	inactive	inactive	inactive	–	inactive	inactive	inactive	inactive	inactive	29.8 µM (active)
C=CC(=O)OCCCCCCCC	inactive	inactive	inactive	inactive	inactive	inactive	inactive	inactive	inactive	inactive
NCCCCCC(=O)O	inactive	inactive	inactive	–	inactive	inactive	inactive	inactive	inactive	inactive
O=C(Oc1ccccc1)c1ccccc1O	inactive	inactive	inactive	–	inactive	inactive	inactive	inactive	inactive	inactive
CC(=O)OCCOCCOCCOC(C)=O	inactive	inactive	inactive	inactive	inactive	inactive	inactive	inactive	inactive	inactive
